From ChEMBL document CHEMBL1157539, “Thousands of chemical starting points for antimalarial lead identification” (Nature, 2010)

Each molecule was assayed on Plasmodium falciparum (assay: GSK_TCMDC: Inhibition of Plasmodium falciparum 3D7 in whole red blood cells, using parasite LDH activity as an index of growth. Test compounds present at 2uM).
Assay type: functional

SMILES	Inhibition [%]
O=C(Nc1ccccc1)Nc1cccc(-c2ccc(-c3nc4cc(C(F)(F)F)ccc4[nH]3)cc2)c1	100
CC(C)(C)c1cc(C(=O)N2CCN(c3nccnc3C#N)CC2)n(Cc2ccccc2)n1	100
Br.C=CCc1cccc(C)c1OCCCON1C(=N)N=C(N)NC1(C)C	94
COc1cc(Nc2nccc(-c3c(-c4cccc(NC(=O)c5c(F)cccc5F)c4)nn4ncccc34)n2)cc(OC)c1OC	98
O=C(O)c1ccc(OCOCOc2ccc(C(=O)O)c(O)c2)cc1O	99
CC(C)(C)C1CCC(CC2=C(C(=O)O)c3ccccc3C2=O)CC1 (centres undefined)	91
Cc1nc(-c2cccc(C(=O)NC3CCC(CCN4CCc5ccc(-c6cccnc6)cc5CC4)CC3)c2)no1.Cl (centres undefined)	98
COc1c(C2CCN(CCCCNC(=O)c3cc(-c4ccc(Cl)cc4)sc3C)CC2)ccc2c1CCCC2	100
Cc1cccc2nc(-c3ccc(-c4ccc(NC(=O)NCc5cccc(F)c5)cc4)s3)[nH]c12	100
NCc1ccc(CNCc2ccc(-c3ccc(-c4nc5cc(F)ccc5[nH]4)cc3)cc2)cc1.O=C(O)C(F)(F)F	100
CC1(C)N=C(N)N=C(N)N1c1ccc([N+](=O)[O-])cc1.Cl	93
O=c1cnc2ccc(F)cc2n1CCN1CCC(NCc2cc(-c3ccccc3)cs2)CC1	91
CC(C)C[C@H](Nc1ccc(C#N)c2ccccc12)C(=O)NC(C)(C)C12CC3CC(CC(C3)C1)C2.O=C(O)C(F)(F)F	96
O=C(NCC1CCC(C(=O)NC2CCCc3ccccc32)CC1)c1ccc(O)c(-c2cccc([N+](=O)[O-])c2)c1 (centres undefined)	99
Cc1cc(N[C@@H](Cc2ccccc2)C(=O)NCc2cccc(F)c2)nc(NCCc2cccnc2)n1.O=C(O)C(F)(F)F	92
O=C(Cc1ccc[n+]([O-])c1)Nc1cccc(-c2cccc(-c3nc4cc(C(F)(F)F)ccc4[nH]3)c2)c1	92
CS(=O)(=O)CCNCc1cccc(-c2cc3c(Nc4ccc(OCc5ccccc5)cc4)ncnc3cn2)c1.Cl	100
O=C(O)C(F)(F)F.O=[N+]([O-])c1cnc(Nc2ccccc2O)nc1Nc1ccccc1O	98
COc1cc2nc(N3CCC(c4ccccc4)CC3)nc(NCc3ccc(=O)[nH]c3)c2cc1OC	100
CCCCCCc1cc(OC)c(OC)cc1C(C)Nc1ccnc2cc(Cl)ccc12 (centres undefined)	95

SMILES	Inhibition [%]
O=C(Nc1ccc(-c2nc3ccccc3[nH]2)cc1)c1ccc([N+](=O)[O-])s1	100
CCC(NC(=O)c1ccccc1NC(=O)c1ccc(C)cc1)C(=O)OC (centres undefined)	95
Oc1ccccc1CNC1CCCCC1NCc1ccccc1O (centres undefined)	96
CCCc1ccc(S(=O)(=O)NC2CCN(c3ccnc(Nc4ccc(OC)cc4)n3)C2)cc1 (centres undefined)	89
COc1cc2nc(NCCc3ccccc3)nc(NCCCc3ccccc3)c2cc1OC	100
CN1CCN(c2ccnc3ccc(NC(=O)Cc4ccc5ccccc5c4)cc23)CC1	100
CCc1cn2c3c(cc(C(=O)N[C@@H](Cc4ccccc4)[C@H](O)CNC4CCOCC4)cc13)N(CC(F)(F)F)S(=O)(=O)CC2.O=CO	98
Cl.O=C(N[C@@H](Cc1ccccc1)[C@H](O)CNC1CCCc2ccccc21)c1cc(C2CCCC2)cc(N2CCCC2=O)c1 (some centres undefined)	97
O=C(Nc1ccc(-c2cccc(-c3nc4cc(C(F)(F)F)ccc4[nH]3)c2)cc1)c1csnn1	98
Cc1cc2nc(-c3ccc(/C=C/C(=O)NC4CCN(Cc5ccccc5)CC4)cc3)[nH]c2cc1C	98
Cc1sc2nc(CSc3ccccc3)nc(N3CCN(CC(=O)N4CCCC4)CC3)c2c1C	91
CCN(CCCN1CCCCC1)c1cc(C)nc(Nc2ccc(Oc3ccccc3)cc2)n1.O=C(O)C(F)(F)F	100
CN(/N=C/c1ccc(Cl)cc1)c1nc(NCCc2ccc(O)cc2)nc(N2CCNCC2)n1	100
CCNc1cc(C)nc(Nc2ccc(NC(=O)C3CCCC3)cc2)n1	99
CN1CCN(CC(=O)Nc2cccc(-c3cccc(-c4nc5cc(C(F)(F)F)ccc5[nH]4)c3)c2)CC1	100
CCC(C)c1ccc(NC(=O)c2ccc(S(=O)(=O)Nc3ccc(OC)c(N4CCN(CC5CC5)CC4)c3)cc2)cc1.O=C(O)C(F)(F)F (centres undefined)	94
Cc1ccccc1C1CCN(C2CCC(NC(=O)/C=C/c3ccc(F)c(F)c3)CC2)CC1 (centres undefined)	93
Cc1cccc2nc(-c3ccc(-c4cccc(CNCc5cccc(N)c5)c4)s3)[nH]c12.O=C(O)C(F)(F)F	100
Cc1cc(NC(=O)CCN2CCN(c3cccc(Cl)c3Cl)CC2)ccc1N1CCN(C(C)C)CC1.Cl	99
